Out of some 39,000 compounds screened, about 500 (1.3%) were called active. The entries come from a sample that favours actives as a whole.
Each compound was assayed on S. aureus RN4220 (assay: growth inhibition call (relative growth <= 0.2)). Conditions: 50 µM.

Row | Compound | growth inhibition call
1 | Nc1cc(=O)[nH]c(=O)n1-c1ccc(Cl)cc1 | inactive
2 | O=C(C[C@H]1CC[C@@H](NC(=O)CN2CCOCC2)[C@H](CO)O1)NCCc1ccccc1 | inactive
3 | C[C@@H]1CN([C@H](C)CO)C(=O)c2ccccc2-c2ccccc2CO[C@@H]1CN(C)Cc1ccccc1C(F)(F)F | inactive
4 | Cc1noc(C)c1NC(=O)N(C)C[C@@H]1Oc2cc(Br)ccc2S(=O)(=O)N([C@@H](C)CO)C[C@H]1C | inactive
5 | CO/N=C(\C(=O)N[C@@H]1C(=O)N2C(C(=O)O)=C(C[N+]3(C)CCCC3)CS[C@H]12)c1csc(N)n1 | active
6 | COc1ccc(C[C@@H](N)C(=O)N[C@@H]2[C@@H](O)[C@@H](n3cnc4c(N(C)C)ncnc43)O[C@@H]2CO)cc1 | active
7 | C[C@H]1CN([C@@H](C)CO)C(=O)c2cc(NC(=O)CCCN(C)C)ccc2O[C@@H]1CN(C)C(=O)Nc1ccc(F)cc1 | inactive
8 | O=C(Nc1ccccc1)c1ccccc1O | active
9 | Cc1cccnc1[C@@H](NC(=O)C1CCN(CCOc2ccc(Cl)cc2Cl)CC1)c1ccc(F)cc1 | active
10 | C[C@@H]1CN([C@H](C)CO)C(=O)c2cccc(NC(=O)Nc3ccc(F)cc3)c2O[C@H]1CN(C)Cc1ccc(Oc2ccccc2)cc1 | inactive
11 | C[C@@H]1CCCCO[C@@H](CN(C)C(=O)C2CCCCC2)[C@@H](C)CN([C@H](C)CO)C(=O)c2cc(NC(=O)C3CCCCC3)ccc2O1 | inactive
12 | CC[C@H]1OC(=O)[C@H](C)[C@@H](O[C@H]2C[C@@](C)(OC)[C@@H](O)[C@H](C)O2)[C@H](C)[C@@H](O[C@@H]2O[C@H](C)C[C@H](N(C)C)[C@H]2O)[C@](C)(O)C[C@@H](C)[C@@H]2N[C@@H](COCCOC)O[C@H]([C@H]2C)[C@]1(C)O | active
13 | CCCNC(=O)N(C)C[C@H]1Oc2cc(-c3ccccc3F)ccc2S(=O)(=O)N([C@@H](C)CO)C[C@H]1C | inactive
14 | C[C@H](O)C#Cc1ccc2c(c1)O[C@H](CN(C)C(=O)c1ccccc1)[C@H](C)CN([C@H](C)CO)S2(=O)=O | inactive
15 | C=C[C@]1(C)C[C@@H](OC(=O)CS[C@@H]2C[C@H]3CC[C@@H](C2)N3C)[C@]2(C)[C@H](C)CC[C@]3(CCC(=O)[C@H]32)[C@@H](C)[C@@H]1O | active
16 | O=C(C[C@@H]1CC[C@H]2[C@@H](COC[C@@H](O)CN2C(=O)Nc2ccc(C(F)(F)F)cc2)O1)NCCc1ccncc1 | active
17 | COc1ccc2c3c([nH]c2c1)[C@@H](CO)N(Cc1ccc(cc1)Cl)C[C@]13CCN(CC1)Cc1ccccc1 | inactive
18 | CCCC(=O)Nc1ccc2c(c1)OC[C@@H](C)N(C(=O)Cc1cccnc1)C[C@@H](C)[C@H](OC)CN(C)C2=O | inactive
19 | C[C@@H]1CCCCO[C@H](CN(C)Cc2ccc(Cl)c(Cl)c2)[C@H](C)CN([C@@H](C)CO)C(=O)c2cc(NC(=O)Nc3ccc4c(c3)OCO4)ccc2O1 | inactive
20 | COc1ccc2c3c([nH]c2c1)[C@H](CO)N(C[C@]13CCN(CC1)CC1CCCC1)C(=O)Nc1cccc(c1)F | inactive
21 | CO[C@@H]1CN(C)C(=O)c2cc(NS(=O)(=O)c3ccccc3C)ccc2OC[C@@H](C)N(S(C)(=O)=O)C[C@H]1C | inactive
22 | C[C@@H]1CN([C@H](C)CO)C(=O)c2cc(NC(=O)Nc3ccc(C(F)(F)F)cc3)ccc2O[C@@H]1CN(C)Cc1ccccc1 | inactive

Row | Compound | growth inhibition call
23 | O=C(Nc1ccccc1)c1ccccc1 | inactive
24 | CC1=C(C(=O)O)N2C(=O)C(NC(=O)C(N)c3ccc(O)cc3)C2SC1 (stereo unspecified) | inactive
25 | Cc1cc2nc(C(=O)N[C@H]3CCN(C)C3)cc(-c3ccccc3Cl)c2c(C)c1-c1ccc(CO)cc1 | active
26 | COc1ccc(S(=O)(=O)N2C[C@H](O)COC[C@H]3O[C@H](CC(=O)NCCN4CCCCC4)CC[C@@H]32)cc1 | inactive
27 | Cc1noc(C)c1NC(=O)N(C)C[C@@H]1OCCCC[C@H](C)Oc2ccc(NC(=O)Nc3ccccc3)cc2C(=O)N([C@@H](C)CO)C[C@@H]1C | inactive
28 | C[C@H](CO)N1C[C@H](C)[C@H](CN(C)S(C)(=O)=O)Oc2cc(C#Cc3ccc(F)cc3)ccc2S1(=O)=O | inactive
29 | C[C@@H]1CN([C@H](C)CO)C(=O)c2cc(C#Cc3ccccc3F)cnc2O[C@H]1CN(C)C(=O)C1CCOCC1 | inactive
30 | O=C(N[C@H]1C=C[C@H](CC(=O)N2CCOCC2)O[C@@H]1CO)c1ccccn1 | inactive
31 | CSc1nc(C)cc(NC(N)=O)n1 | inactive
32 | CC(=O)OCC1=C(C(=O)[O-])N2C(=O)C(NC(=O)CSc3ccncc3)C2SC1.[Na+] (stereo unspecified) | active
33 | C[C@H](CO)N1C[C@H](C)[C@H](CN(C)Cc2ccc(C(=O)Nc3ccccc3N)cc2)Oc2ccc(NC(=O)Nc3ccc(C(F)(F)F)cc3)cc2CC1=O | inactive
34 | O=C(C[C@H]1CC[C@H]2[C@@H](COC[C@@H](O)CN2C(=O)Nc2ccc(C(F)(F)F)cc2)O1)NCCc1ccncc1 | active
35 | O=C(C[C@H]1CC[C@@H]2[C@H](COC[C@@H](O)CN2C(=O)Nc2ccc(Cl)c(Cl)c2)O1)NCc1ccncc1 | active
36 | CCO[C@@H]1OC(C(=O)N2CCOCC2)=C[C@H](C2CC2)[C@H]1CCCOC(=O)NCCCCCC(=O)NO | inactive
37 | Cc1cn([C@@H]2C[C@@H](O)[C@H](CO)O2)c(=O)[nH]c1=O | inactive
38 | NC[C@@H]1CCCO1 | inactive
39 | CO[C@@H]1CN(C)C(=O)c2cc(NC(=O)C3CCCC3)ccc2OC[C@@H](C)N(C(=O)Nc2ccc(C(F)(F)F)cc2)C[C@H]1C | inactive
40 | C[C@@H]1CCCCO[C@H](CN(C)Cc2ccc(C(F)(F)F)cc2)[C@@H](C)CN([C@@H](C)CO)C(=O)c2cc(NS(=O)(=O)c3cn(C)cn3)ccc2O1 | inactive
41 | Cc1cc(OCCCS(C)(=O)=O)cc(C)c1-c1cccc(COc2ccc3c(c2)OC[C@H]3CC(=O)O)c1 | active
42 | CC(=O)CC(c1ccccc1)c1c(O)c2ccccc2oc1=O (stereo unspecified) | inactive
43 | Cc1cc(C(=O)Nc2cccc3c2O[C@@H](CN(C)C(=O)Nc2c(C)noc2C)[C@H](C)CN([C@H](C)CO)C3=O)n(C)n1 | inactive
44 | C[C@H]1CN([C@@H](C)CO)C(=O)c2cccc(NS(C)(=O)=O)c2O[C@H]1CN(C)C(=O)Nc1ccc(C(F)(F)F)cc1 | inactive

Row | Compound | growth inhibition call
45 | COc1c(C)cc(-c2cc3c(c(-c4ccccc4)n2)[Si](C(C)C)(C(C)C)O[C@H]3c2ccccc2)cc1C | inactive
46 | C[C@@H]1CN([C@@H](C)CO)C(=O)c2cccc(NC(=O)c3ccc(-c4nccs4)cc3)c2O[C@@H]1CN(C)Cc1ccc(Cl)c(Cl)c1 | inactive
47 | CO[C@@H]1CN(C)C(=O)c2cc(NC(=O)C3CC3)ccc2OC[C@H](C)N(C(=O)CN2CCOCC2)C[C@H]1C | inactive
48 | COc1cccc2c1C(=O)c1c(O)c3c(c(O)c1C2=O)C[C@@](O)(C(=O)CO)C[C@@H]3O[C@H]1C[C@H](N)[C@H](O)[C@H](C)O1 | active
49 | C[C@@H]1CN([C@H](C)CO)C(=O)c2cc(NC(=O)Nc3cccc4ccccc34)ccc2O[C@@H]1CN(C)Cc1ccccc1 | inactive
50 | C[C@@H]1CN([C@@H](C)CO)C(=O)c2cc(NS(=O)(=O)c3cccs3)ccc2O[C@H]1CN(C)CC1CC1 | inactive
51 | Cc1noc(C)c1NC(=O)Nc1ccc2c(c1)C(=O)N([C@H](C)CO)C[C@H](C)[C@@H](CN(C)C(=O)Nc1ccc(C(F)(F)F)cc1)O2 | inactive
52 | C[C@H](CO)N1C[C@H](C)[C@@H](CN(C)Cc2ccc(C(F)(F)F)cc2)Oc2ccc(NC(=O)C3CCCCC3)cc2C1=O | inactive
53 | C[C@H](CO)N1C[C@H](C)[C@H](CN(C)S(=O)(=O)c2cn(C)cn2)Oc2ncc(-c3cc4ccccc4o3)cc2C1=O | inactive
54 | O=C(C[C@H]1CC[C@H]2[C@@H](COC[C@@H](O)CN2C(=O)Nc2cccc(Cl)c2)O1)NCc1ccccc1F | inactive
55 | CC[C@H]1OC(=O)C[C@@H](O)[C@H](C)[C@@H](O[C@@H]2O[C@H](C)C[C@H](N(C)C)[C@H]2O)[C@@H](CC=O)C[C@@H](C)C(=O)/C=C/[C@]2(C)O[C@H]2[C@@H]1C | active
56 | C[C@H](CO)N1C[C@H](C)[C@H](CN(C)S(=O)(=O)c2ccc3ccccc3c2)OCc2cnnn2CCCC1=O | inactive
57 | C[C@@H]1CN([C@H](C)CO)C(=O)c2cccc(NC(=O)Nc3ccc(C(F)(F)F)cc3)c2O[C@@H]1CN(C)Cc1ccc(Oc2ccccc2)cc1 | inactive
58 | CC(C)NC(=O)Nc1ccc2c(c1)CC(=O)N([C@H](C)CO)C[C@@H](C)[C@@H](CN(C)C(=O)NC1CCCCC1)O2 | inactive
59 | COc1ccc(S(=O)(=O)N(C)C[C@@H]2Oc3ccc(NC(=O)Cc4ccccc4)cc3CC(=O)N([C@@H](C)CO)C[C@@H]2C)cc1 | inactive
60 | Cc1noc(C)c1S(=O)(=O)Nc1ccc2c(c1)CC(=O)N([C@@H](C)CO)C[C@H](C)[C@@H](CN(C)Cc1ccncc1)O2 | inactive
61 | Cc1ccc(S(=O)(=O)Nc2cccc3c2O[C@@H](CN(C)S(=O)(=O)c2cn(C)cn2)[C@H](C)CN([C@H](C)CO)C3=O)cc1 | inactive
62 | COc1ccc(NC(=O)Nc2cccc3c2O[C@@H](CN(C)C(=O)Nc2ccc(C(F)(F)F)cc2)[C@@H](C)CN([C@@H](C)CO)C3=O)cc1 | inactive
63 | C[C@@H]1CCCCO[C@@H](CN(C)C(=O)Nc2ccc(C(F)(F)F)cc2)[C@H](C)CN([C@@H](C)CO)C(=O)c2cc(NC(=O)c3ccncc3)ccc2O1 | inactive
64 | COC1=C2C[C@@H](C)C[C@H](OC)[C@H](O)[C@@H](C)/C=C(\C)[C@H](OC(N)=O)[C@@H](OC)/C=C\C=C(/C)C(=O)NC(=CC1=O)C2=O | inactive
65 | COc1cccc(C#Cc2cnc3c(c2)C(=O)N([C@@H](C)CO)C[C@H](C)[C@@H](CN(C)C(=O)C2CCOCC2)O3)c1 | inactive
66 | COc1ccc(NC(=O)Nc2ccc3c(c2)C(=O)N([C@H](C)CO)C[C@@H](C)[C@@H](CN(C)Cc2ccc(C(=O)Nc4ccccc4N)cc2)O3)cc1 | inactive
